In PubChem BioAssay (NCI) one finds growth data, which are given here for eight compounds.

This is part of a sample that, as a whole, favours compounds with a hit. Of some 83,000 tested, about 20% had one in any assay.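 Note: values are percent growth. 100 is the growth of untreated cells, values between 100 and 0 indicate rising inhibition; between -100 and 0 indicates cell death.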 Values without a mark were called inactive. Activity calls are given as the source filed them. How the source made its calls: active means growth percent below 10; inactive means the rest.

Common to all, as to assay: NCI-60 one-dose screen, 48 h (100 = growth as untreated, 0 = no growth, -100 = all killed)
Settings in all cases: 10 µM unless noted

The subject of assay [1] is HCT-15 colon.
Assay [2] relates to HT29 colon.
The test system of assay [3] is SNB-75 CNS.
Assay [4] concerns SNB-19 CNS.
In assay [5] the test system is U251 CNS.
In assay [6] the test system is PC-3 prostate.
Assay [7] concerns SK-MEL-5 melanoma.
Assay [8] deals with UACC-62 melanoma.
Assay [9] has as its system LOX IMVI melanoma.
For assay [10], the system named is SK-MEL-28 melanoma.
The subject of assay [11] is SK-MEL-2 melanoma.
The test system of assay [12] is EKVX NSCLC.
Assay [13] has as its system SN12C renal.
The subject of assay [14] is UO-31 renal.
Assay [15] deals with TK-10 renal.
The subject of assay [16] is ACHN renal.
In assay [17] the test system is CAKI-1 renal.
The test system of assay [18] is A498 renal.
Assay [19] concerns CCRF-CEM leukemia.
In assay [20] the test system is MOLT-4 leukemia.

Take `Cc1c(-c2cnc3ccc(Cl)cc3c2C(=O)O)nnn1-c1ccc(Cl)cc1`: the growth was 104% in assay [1]; 101% in assay [2]; 95.3% in [3]; 93.1% in assay [4]; 97.3% in assay [5]; 98.5% in assay [6]. The growth in assay [7] was 106%; in assay [8], 82.5%; in [9], 98.8%; in assay [10] it was 105%; in assay [11], 100%; in [12], 121%. In addition, the growth in [13] was 89.5%; in [14], 79%; in [15] it was 101%; in assay [16] it was 94.6%; in assay [17] it was 95.8%; in assay [18], 118%. In addition, the growth is 94% in [19] and 94.1% in assay [20].

For `CN(C)CCOc1nc2c3cc([N+](=O)[O-])ccc3nn2c2ccccc12`, the growth in [1] was 25.9%; in [2], 26.1%; in [3] it was 77.1%; in assay [4], 19.5%; in [5], 21%; in [6], 47.1%. Also, the growth is 45.6% in [7]; 41.8% in assay [8]; 20.2% in assay [9]; 93.7% in assay [10]; 91.6% in [11]; 67.3% in assay [12]. Moreover, the growth in assay [13] was 14%; in assay [14], 23.4%; in [15], 60.8%; in [16], -51.3% (active); in [17], 23.6%; in [18], 31.6%. Also, the growth was 11.7% in assay [19] and 2.34% (active) in assay [20].

`CC(=O)OCCOc1cc(Cl)c(Cl)cc1Cl`: the growth was 104% in [1]; 103% in assay [2]; 102% in [3]; 103% in [4]; 99.2% in assay [5]; 98.3% in [6]. The growth was 99.5% in assay [7]; 98.3% in [8]; 101% in [9]; 113% in assay [10]; 89.9% in [11]; 78.4% in [12]. The growth in [13] was 102%; in assay [14] it was 89.1%; in assay [15], 106%; in assay [16] it was 103%; in assay [17], 96.5%; in [18] it was 82.8%. Also, the results for the growth in [19] and in [20] were -63.4% (active) and 107%, respectively.

Regarding `O=C(O)CCCN1C(=O)CSC1=S`, the growth was 94.3% in assay [1]; 108% in assay [2]; 85.6% in assay [3]; 102% in [4]; 108% in assay [5]; 95.3% in assay [6]. Further, the growth in assay [7] is 101%; in assay [8] it was 96.2%; in assay [9], 94.7%; in assay [10], 105%; in [11] it was 104%; in assay [12], 103%. The growth in assay [13] is 94.9%; in assay [14], 87.9%; in assay [15], 131%; in [16], 108%; in assay [17] it was 104%; in [18] it was 105%. The growth in assay [19] was 99.6%; in assay [20], 98.4%.

As for `COc1cc(-c2c(-c3ccccc3)c[nH]c2C(=O)NCCCO)c(OC)c2c1OCO2`, the growth in assay [1] is 107%; in [2], 106%; in assay [3] it was 92.9%; in assay [4], 97.5%; in assay [5], 104%; in assay [6], 99.1%. Also, the growth is 99.1% in [7]; 93.7% in assay [8]; 99.5% in [9]; 107% in assay [10]; 109% in assay [11]; 99.2% in assay [12]. In addition, the growth in assay [13] was 97.1%; in [14] it was 85.7%; in assay [15], 99%; in assay [16], 98.9%; in assay [17], 91.1%; in assay [18], 74.6%. Further, the growth in [19] was 88.8%; in assay [20], 92.5%.

Regarding `COc1cc2nc3cc([N+](=O)[O-])ccc3c(NCCCNCCO)c2cc1OC`, the growth in [1] is 41.2%; in assay [2] it was 1.17% (active); in [3], -74.2% (active); in [4], -19% (active); in [5], -45.5% (active); in [6], -66.8% (active). Further, the growth was -93.9% (active) in assay [7]; -65.2% (active) in assay [8]; -63.7% (active) in assay [9]; -53.1% (active) in [10]; -44.3% (active) in assay [11]; 7.46% (active) in assay [12]. Further, the growth in assay [13] is -33.3% (active); in assay [14], 48.9%; in [15], -4.55% (active); in assay [16] it was 2.87% (active); in [17], 55.5%; in [18] it was -80.2% (active). In addition, the growth was 0.0749% (active) in assay [19] and 2.59% (active) in [20].

For `Cc1nc2c(c(-c3ccccc3)n1)Cc1c(ccc3ccccc13)O2`, the growth in assay [1] was 107%; in [2] it was 89.1%; in assay [3], 92.2%; in [4] it was 110%; in assay [5] it was 102%; in [6], 87.5%. Further, the growth in assay [7] was 70.8%; in assay [8], 83.8%; in assay [9], 91.5%; in [10], 107%; in assay [11] it was 112%; in [12] it was 128%. Moreover, the growth in assay [13] is 102%; in [14], 69.8%; in [15] it was 106%; in assay [16], 90.8%; in assay [17], 109%; in assay [18] it was 79.1%. The growth in assay [19] is 96.5%; in [20], 97%.

Take `CC(=O)[C@H]1CC[C@]2(C)[C@@H]1CC[C@@H]1[C@@]3(C)C/C(=C/c4cccnc4)C(=O)C(C)(C)[C@@H]3CC[C@]12C`: the growth in assay [1] is 54.4%; in [2] it was 57.1%; in assay [3], 106%; in assay [4], 87.1%; in assay [5] it was 60.7%; in assay [6], 26.9%. Moreover, the growth is 38.9% in assay [7]; 59.9% in [8]; 87.6% in assay [9]; 94.9% in assay [10]; 85.3% in assay [11]; 85.1% in [12]. The growth is 75.6% in assay [13]; 78.2% in [14]; 162% in [15]; 87.3% in assay [16]; 72.5% in assay [17]; 100% in assay [18]. Also, the growth was 31.7% in [19] and 20.3% in assay [20].
